Results reported in PubChem BioAssay (NCI).
This is part of a sample that, as a whole, favours compounds with a hit. Of some 79,000 tested, about 15% had one in any assay. Calls of active or inactive are those of the source. No stated cut-off is given here; in the data, active means growth inhibition above about 70%; inactive means the rest.

Key:
[1] = NCI Yeast Anticancer Drug Screen. Data for the rad52 strain (AID 147);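 further: 0% = growth of vehicle-treated control cultures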; details: S. cerevisiae rad52 mutant growth inhibition, stronger effect = higher value
Method in brief: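 Here a repair-compromised yeast strain receives each compound; its growth is then quantified and normalised to vehicle-only controls.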

[2] = NCI Yeast Anticancer Drug Screen. Data for the rad50EPP+ strain (AID 151);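 further: 0% = growth of vehicle-treated control cultures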; details: S. cerevisiae rad50 mutant strain, stronger effect = higher value
Method in brief: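 Read-out is yeast growth inhibition relative to vehicle; cells used were the rad50EPP+ strain.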

[3] = NCI Yeast Anticancer Drug Screen. Data for the mgt1 strain (AID 153); details: S. cerevisiae mgt1 mutant growth inhibition, stronger effect = higher value
Method in brief: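 Measured: inhibition of mgt1 yeast growth by compound, normalized to vehicle-treated cultures.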

[4] = NCI Yeast Anticancer Drug Screen. Data for the rad50 strain (AID 155);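 further: 0% = growth of vehicle-only cultures of the same strain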; details: S. cerevisiae rad50 strain growth inhibition, stronger effect = higher value
Method in brief: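 Genetically altered yeast (DNA repair pathway); compound treatment; growth inhibition vs vehicle ctrl.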

[5] = NCI Yeast Anticancer Drug Screen. Data for the mec2-1 strain (AID 157); details: S. cerevisiae mec2-1 strain, stronger effect = higher value
Method in brief: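 Using mec2-1 yeast: add compound, measure growth, express inhibition versus vehicle-treated cultures.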

[6] = NCI Yeast Anticancer Drug Screen. Data for the rad14 strain (AID 159);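 further: 0% = growth of vehicle-treated control cultures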; details: S. cerevisiae rad14 strain growth inhibition, stronger effect = higher value
Method in brief: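 Test compounds were applied to a repair-deficient yeast strain. Its growth was then compared with that of cultures given vehicle alone, and inhibition was expressed relative to those controls.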

[7] = NCI Yeast Anticancer Drug Screen. Data for the sgs1 mgt1 strain (AID 161);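 further: 0% = growth of cultures given vehicle only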; details: S. cerevisiae sgs1 mgt1 strain, stronger effect = higher value
Method in brief: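 Yeast cells carrying a defined DNA-repair defect were exposed to test compounds. Growth inhibition was measured relative to vehicle-treated controls.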

[8] = NCI Yeast Anticancer Drug Screen. Data for the CLN2oe strain (AID 163);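 further: 0% = growth of vehicle-only control cultures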; details: S. cerevisiae CLN2oe strain, stronger effect = higher value
Method in brief: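 Whole-cell yeast growth assay. A strain engineered for altered cell-cycle control received compound, and inhibition relative to vehicle-treated cultures was recorded.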

[9] = NCI Yeast Anticancer Drug Screen. Data for the cln2 rad14 strain (AID 165);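 further: 0% = growth equal to vehicle treated cultures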; details: S. cerevisiae cln2 rad14 strain, stronger effect = higher value
Method in brief: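 Yeast strain cln2 rad14, bearing defects in cell cycle control and DNA repair, serves as the test system; values reflect growth inhibition compared with vehicle.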

[10] = NCI Yeast Anticancer Drug Screen. Data for the bub3 strain (AID 167); details: S. cerevisiae bub3 mutant strain, stronger effect = higher value
Method in brief: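 Yeast carrying a defined mutation is treated with each compound, and growth is compared with that of vehicle-exposed cells to give inhibition.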

[11] = NCI Yeast Anticancer Drug Screen. Data for the wt2 strain (AID 169);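 further: 0% = growth of vehicle-treated yeast cultures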; details: S. cerevisiae wt2 strain growth inhibition, stronger effect = higher value
Method in brief: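 Treated yeast vs. vehicle-treated yeast: growth inhibition determined.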

[12] = NCI Yeast Anticancer Drug Screen. Data for the mlh1 strain (AID 171);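 further: 0% = growth of vehicle-treated control cultures of the same strain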; details: S. cerevisiae mlh1 strain growth inhibition, stronger effect = higher value
Method in brief: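 A yeast strain with a defined genetic lesion serves as the test organism. Cultures receive compound or vehicle, and growth is measured.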

[13] = NCI Yeast Anticancer Drug Screen. Data for the sgs1 strain (AID 173);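 further: 0% = growth of vehicle-only control cultures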; details: S. cerevisiae sgs1 mutant, stronger effect = higher value
Method in brief: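 A genetically defined yeast mutant is incubated with the test compound, and its growth is compared to that of the same strain given vehicle.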

[14] = NCI Yeast Anticancer Drug Screen. Data for the mlh1 rad18 strain (AID 175); details: S. cerevisiae mlh1 rad18 strain growth inhibition, stronger effect = higher value
Method in brief: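 Steps: expose repair-defective yeast to compound; measure growth; express inhibition against vehicle-treated controls.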

[15] = NCI Yeast Anticancer Drug Screen. Data for the rad18 strain (AID 177); details: S. cerevisiae rad18 mutant growth inhibition, stronger effect = higher value
Method in brief: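 Measured value is growth inhibition of a yeast strain bearing a DNA repair alteration, referenced to vehicle-treated cells.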

[16] = at 5.0 µM (retest, dose inferred, filed as 0.5)
[17] = at 50.0 µM (retest, dose inferred, filed as 5.0)

Measured: growth inhibition

CSC(=S)Nc1cccc(C)n1
active: [4]; [16] 88% | [4]; [17] 99% | [4]; at 100.0 µM 79% | [5]; [16] 70% | [5]; [17] 99% | [10]; at 100.0 µM 74% | [14]; [17] 99% | [14]; at 50.0 µM 70.1%
inactive: [1]; at 1.2 µM -6% | [1]; at 3.7 µM -5% | [1]; at 11.0 µM -3% | [1]; at 33.0 µM 23% | [1]; at 100.0 µM 63% | [2]; at 1.2 µM -15% | [2]; at 3.7 µM -19% | [2]; at 11.0 µM -27% | [2]; at 33.0 µM -24% | [2]; at 100.0 µM 68% | [3]; at 1.2 µM -52% | [3]; at 3.7 µM -29% | [3]; at 11.0 µM -11% | [3]; at 33.0 µM 16% | [3]; at 100.0 µM 59% | [4]; at 1.2 µM -25% | [4]; at 3.7 µM -4% | [4]; at 11.0 µM -11% | [4]; at 33.0 µM 28% | [4]; at 50.0 µM 41.8% | [5]; at 1.2 µM -61% | [5]; at 3.7 µM -61% | [5]; at 11.0 µM -58% | [5]; at 33.0 µM -36% | [5]; at 50.0 µM 31.6% | [5]; at 100.0 µM 34% | [6]; at 1.2 µM -19% | [6]; at 3.7 µM -15% | [6]; at 11.0 µM 9% | [6]; at 33.0 µM 2% | [6]; at 100.0 µM 50% | [7]; [16] -18% | [7]; [17] 29% | [7]; at 50.0 µM 45% | [8]; at 1.2 µM -24% | [8]; at 3.7 µM -8% | [8]; at 11.0 µM -13% | [8]; at 33.0 µM 12% | [8]; at 100.0 µM 24% | [9]; [16] 9% | [9]; [17] 65% | [9]; at 50.0 µM 38.2% | [10]; at 1.2 µM -9% | [10]; at 3.7 µM -16% | [10]; [16] 39% | [10]; at 11.0 µM -3% | [10]; at 33.0 µM 15% | [10]; [17] 63% | [10]; at 50.0 µM 54% | [11]; at 1.2 µM -29% | [11]; at 3.7 µM -30% | [11]; at 11.0 µM -31% | [11]; at 33.0 µM -10% | [11]; at 100.0 µM 31% | [12]; at 1.2 µM -42% | [12]; at 3.7 µM -40% | [12]; at 11.0 µM -35% | [12]; at 33.0 µM -12% | [12]; at 100.0 µM 66% | [13]; at 1.2 µM -47% | [13]; at 3.7 µM -49% | [13]; at 11.0 µM -32% | [13]; at 33.0 µM -6% | [13]; at 100.0 µM 62% | [14]; [16] 55% | [15]; at 1.2 µM -20% | [15]; at 3.7 µM -15% | [15]; at 11.0 µM -22% | [15]; at 33.0 µM 9% | [15]; at 100.0 µM 69%
